# In the library only some 27% were active in any assay of this set; here they are far more common.
# CYP2C9 act: increases human cytochrome P450 2C9 activity; P11712; activation factor at 5 µM; AID 1024; recombinant CYP2C9, luciferin-H conversion, luminescence; active compounds read high; factor 1 = untreated enzyme, 0 = blocked; 96,000 tested, 1.4% active;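 active means activation factor of 2 or more for CYP2C9 at a 5 µM dose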
# CYP2C19 act: activators of human cytochrome P450 2C19; activation factor at 5 µM; AID 1025; P33261; recombinant CYP2C19, luciferin-H EGE luminescence; active compounds read high; 0 = fully inhibited enzyme, 1 = untreated enzyme; 96,000 tested, under 10 active;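 active means activation factor of at least 2 at 5 µM in the primary screen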
# CYP2C9 inhib: inhibitors of human CYP2C9 | inhibition, % at 5 µM | 96,000 tested, 20% active | AID 777 | CYP2C9 Supersomes, luciferin-H conversion, luminescence | P11712;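 active means blocking of liver enzyme CYP2C9 beyond about 50% at 5 µM, limit read from the data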
# CYP2C19 inhib: blocks human cytochrome P450 2C19. CYP2C19 Supersomes, luciferin-H EGE luminescence, 30 min. inhibition, % at 5 µM. 96,000 tested, 21% active;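 active means CYP2C19 inhibition above a set limit at 5 µM in the primary screen, cut at about 50% in these data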
# Cav3 T inh: inhibitors of human Cav3.2 T-type calcium channel; Cav3.2-expressing cells, Fluo-4 calcium fluorescence FDSS; active compounds read low; B-score at 10 µM; 100,000 tested, 4% active; AID 449739;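 active means single-dose well whose peak fluorescence ratio is a statistical outlier from its plate by either plate-standardised score or position-corrected B-score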
# Target sequence (O95180 whole entry, looked up): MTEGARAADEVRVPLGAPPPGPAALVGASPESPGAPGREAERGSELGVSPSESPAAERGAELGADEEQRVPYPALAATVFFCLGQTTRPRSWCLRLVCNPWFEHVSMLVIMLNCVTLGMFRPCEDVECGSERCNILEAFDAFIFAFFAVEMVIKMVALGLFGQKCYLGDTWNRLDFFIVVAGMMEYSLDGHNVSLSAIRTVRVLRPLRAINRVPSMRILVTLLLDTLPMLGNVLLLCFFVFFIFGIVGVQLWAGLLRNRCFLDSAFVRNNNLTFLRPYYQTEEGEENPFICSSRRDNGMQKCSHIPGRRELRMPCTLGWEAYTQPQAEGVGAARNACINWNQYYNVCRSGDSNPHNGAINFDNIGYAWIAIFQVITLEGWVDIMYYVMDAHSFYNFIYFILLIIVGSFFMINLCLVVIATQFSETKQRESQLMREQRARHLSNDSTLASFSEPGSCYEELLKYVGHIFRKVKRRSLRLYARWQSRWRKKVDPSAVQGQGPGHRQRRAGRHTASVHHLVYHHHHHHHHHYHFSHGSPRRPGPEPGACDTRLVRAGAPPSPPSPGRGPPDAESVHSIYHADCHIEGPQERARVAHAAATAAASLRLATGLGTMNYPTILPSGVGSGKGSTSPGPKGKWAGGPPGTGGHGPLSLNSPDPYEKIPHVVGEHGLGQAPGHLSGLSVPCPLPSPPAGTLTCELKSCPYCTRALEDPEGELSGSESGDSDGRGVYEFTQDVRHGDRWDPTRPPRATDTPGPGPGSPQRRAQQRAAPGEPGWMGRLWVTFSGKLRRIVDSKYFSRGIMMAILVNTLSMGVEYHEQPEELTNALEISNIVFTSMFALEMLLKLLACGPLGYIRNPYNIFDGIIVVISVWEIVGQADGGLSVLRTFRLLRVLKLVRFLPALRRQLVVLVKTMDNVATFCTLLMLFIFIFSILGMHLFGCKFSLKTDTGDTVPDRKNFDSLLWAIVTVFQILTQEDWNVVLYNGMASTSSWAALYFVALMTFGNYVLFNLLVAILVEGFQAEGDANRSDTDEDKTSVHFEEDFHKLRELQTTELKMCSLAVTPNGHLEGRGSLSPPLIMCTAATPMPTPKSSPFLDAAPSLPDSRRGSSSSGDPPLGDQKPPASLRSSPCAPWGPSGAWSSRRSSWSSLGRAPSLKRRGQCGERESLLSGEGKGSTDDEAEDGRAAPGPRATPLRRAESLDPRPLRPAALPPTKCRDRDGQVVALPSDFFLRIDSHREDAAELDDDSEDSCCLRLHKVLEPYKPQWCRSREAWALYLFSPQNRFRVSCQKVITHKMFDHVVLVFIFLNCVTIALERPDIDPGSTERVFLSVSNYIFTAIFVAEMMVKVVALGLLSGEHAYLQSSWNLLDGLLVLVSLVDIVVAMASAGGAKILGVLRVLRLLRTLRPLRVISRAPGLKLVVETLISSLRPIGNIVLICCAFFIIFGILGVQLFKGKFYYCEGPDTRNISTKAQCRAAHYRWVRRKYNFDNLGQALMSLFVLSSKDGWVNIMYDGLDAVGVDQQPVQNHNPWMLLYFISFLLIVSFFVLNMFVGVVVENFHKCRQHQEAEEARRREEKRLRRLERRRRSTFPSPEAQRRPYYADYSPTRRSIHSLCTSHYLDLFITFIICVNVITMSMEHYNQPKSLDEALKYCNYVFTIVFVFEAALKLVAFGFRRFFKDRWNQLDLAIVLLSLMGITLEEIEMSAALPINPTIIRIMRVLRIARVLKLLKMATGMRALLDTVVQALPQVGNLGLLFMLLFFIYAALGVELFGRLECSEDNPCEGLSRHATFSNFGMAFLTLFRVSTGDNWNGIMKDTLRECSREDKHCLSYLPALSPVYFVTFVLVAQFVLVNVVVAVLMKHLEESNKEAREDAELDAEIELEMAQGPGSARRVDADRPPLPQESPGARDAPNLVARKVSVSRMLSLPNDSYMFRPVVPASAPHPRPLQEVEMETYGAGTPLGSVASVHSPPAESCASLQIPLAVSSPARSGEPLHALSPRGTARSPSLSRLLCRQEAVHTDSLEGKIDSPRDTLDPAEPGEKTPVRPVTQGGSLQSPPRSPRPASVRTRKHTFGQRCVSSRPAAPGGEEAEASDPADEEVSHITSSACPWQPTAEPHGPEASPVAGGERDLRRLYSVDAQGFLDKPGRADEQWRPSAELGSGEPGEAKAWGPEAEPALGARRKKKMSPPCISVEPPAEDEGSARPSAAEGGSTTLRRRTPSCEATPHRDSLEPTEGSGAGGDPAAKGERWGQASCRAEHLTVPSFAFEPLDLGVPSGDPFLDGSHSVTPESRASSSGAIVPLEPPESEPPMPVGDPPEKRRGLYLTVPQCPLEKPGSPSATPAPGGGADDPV
# Numbers stand for hits; – = inactive; · = not tested or not shown.
SMILES,CYP2C9 act,CYP2C19 act,CYP2C9 inhib,CYP2C19 inhib,Cav3 T inh
O=C(OCC#CCSc1nnc(-c2cccc3ccccc23)o1)c1cccs1,2,–,–,–,-4.7
O=C(CNC(=O)c1ccc(Cl)cc1Cl)OCC(=O)c1ccc2c(c1)OCCO2,–,–,–,–,–
CN(Cc1ccccc1)C(=O)CCn1c(=O)oc2ccccc21,–,–,–,93,–
CC1CCCC(NC(=O)COC(=O)Cc2cn3ccsc3n2)C1C (configuration not stated),–,–,–,–,–
C=CCNC(=O)c1ccccc1NC(=O)Nc1ccccc1,–,–,–,–,–
COC(=O)c1c(C)[nH]c(C(C)=O)c1C,–,–,55,–,·
CCC(=O)N1CCN(c2cc(C)ccc2C)CC1,–,–,–,52,–
CCCC1(C)SC(NC(C)=O)=NN1C(C)=O (configuration not stated),–,–,–,–,–
COc1ccc(OC(=O)CCCN2C(=O)c3ccccc3C2=O)cc1,–,–,–,52.9,–
Cn1c(=O)cc(SCC(=O)NCc2cccnc2)c2ccccc21,·,·,·,·,–
COc1ccc(N(C)S(=O)(=O)c2cccc3cccnc23)c(OC)c1,–,–,–,60.3,–
COc1ccc(NC(=O)CNS(=O)(=O)c2cccc3nonc23)c(OC)c1,–,–,74,72,·
CC(C)C(=O)N1CCN(c2ccccc2NC(=O)c2cccc(Cl)c2)CC1,–,–,–,–,–
CC(C)NS(=O)(=O)c1ccc(OCC(=O)NCc2ccccc2)cc1,–,–,61,–,–
CCOC(=O)c1sc2ncnc(N3CCN(C(=O)OCC)CC3)c2c1C,–,–,76,–,–
CN(C)S(=O)(=O)Oc1cccc(C(=O)Nc2cccc(Cl)c2)c1,–,–,81.6,70.1,–
O=C(CSc1ncnc2nc[nH]c12)N1CCN(c2ccccc2)CC1,–,–,–,–,–
Cn1c(C(O)c2ccccc2)nc(Cl)c1Cl (configuration not stated),–,–,–,70,–
CCN(CC)C(=O)C1CCCN(c2ccc([N+](=O)[O-])cc2/C=N/NC(=O)c2cccc(Br)c2)C1 (configuration not stated),–,–,85,52,-7.2
CC(=O)Nc1nc(SCCCc2ccccc2)n[nH]1,–,–,–,80,–
COc1ccc(-c2nnc(SCC(=O)Nc3cccc(Cl)c3)o2)cc1,–,–,–,–,–
Cc1cccc(NC(=O)CN2C(=O)N/C(=C/c3cc(C)n(C(C)C)c3C)C2=O)c1,–,–,71.0,–,–
CCOC(=O)CC(=O)CSc1ncnc2c1oc1ccccc12,–,–,–,–,·
CCn1c2ccccc2c2cc(NC(=O)c3cccc(OC)c3)ccc21,–,–,–,–,–
CCc1nnc(NC(=O)CSc2nc(C)c3c(c2C#N)CCCC3)s1,–,–,–,–,–
SMILES,CYP2C9 act,CYP2C19 act,CYP2C9 inhib,CYP2C19 inhib,Cav3 T inh
COC(=O)C1=C(C)Nc2nnnn2C1c1ccco1 (configuration not stated),–,–,–,–,–
CN1CCC(N(C)C(=O)CCc2nc3ccccc3c(=O)[nH]2)CC1,–,–,–,–,–
CCS(=O)(=O)CCSc1nc2ccccc2o1,–,–,–,–,–
CN1c2ccsc2C(O)=C(C(=O)Nc2ccccc2)S1(=O)=O,–,–,73,–,–
O=C(CCN1C(=O)C2CC=C(Cl)CC2C1=O)Nc1ccccc1O (configuration not stated),–,–,–,59.1,–
O=C(O)CSc1nc2ccccc2[nH]1,–,–,–,–,–
CCC(C)n1c(SCC(=O)Nc2ccccc2C(F)(F)F)nc2ccsc2c1=O (configuration not stated),–,–,72,–,–
CN(Cc1ccccc1)C(=O)C1CCN(Cc2ccc(F)cc2)CC1,–,–,–,–,–
O=C(Nc1ccc(Cl)c(C(F)(F)F)c1)[C@@H]1CC=C[C@@H]2CCN(Cc3ccc(Cl)c(Cl)c3)C(=O)[C@@H]21,·,·,·,·,–
O=C(CSc1nc2ccccc2s1)N1CCN(C(=O)c2ccco2)CC1,–,–,–,–,–
O=C(CSc1nccn1-c1ccc(Cl)cc1)NCc1ccc2c(c1)OCO2,–,–,98,100,·
Cc1ccc(S(=O)(=O)N2CCCC(c3nc(-c4ccc(C)o4)no3)C2)cc1 (configuration not stated),–,–,82.6,90.5,–
COc1ccc(C(=O)c2coc3ccc(O)c(CN4CCCCC4)c23)cc1,–,–,–,–,–
CCOC(=O)N1CCN(c2cc(=O)n(-c3ccc(Br)cc3)c(=O)[nH]2)CC1,–,–,–,–,–
O=C(C1CCN(S(=O)(=O)c2cccc3nsnc23)CC1)N1CCN(c2ccccc2F)CC1,–,–,–,–,–
COc1ccc(CC(NC(C)=O)C(=O)NC2CCN(c3nnnn3-c3ccccc3)CC2)cc1 (configuration not stated),–,–,–,–,–
O=C(NCc1ccco1)c1cccc(-c2nnc(-c3ccccc3)o2)c1,–,–,82,71,–
CN1CCN(C2=CC(=O)OC23CCCCC3)CC1,·,·,·,·,–
CCOC(=O)CSc1nnc(CNc2cccc(Cl)c2)n1-c1ccccc1,–,–,–,56,-5.6
COc1ccc(C(=O)/C=C/c2cccs2)c(OC(=O)c2cccc([N+](=O)[O-])c2)c1,–,–,50,–,–
O=C(CN1CCCCCC1)Nc1ccc(Br)cc1,–,–,–,93.2,–
O=C(COC(=O)Cc1ccsc1)NCC12CC3CC(CC(C3)C1)C2,–,–,–,58.9,–
CCc1c(C)nc2ncnn2c1NCCc1ccc(OC)cc1,–,–,85,63,–
O=Cc1c(Sc2ccccn2)nc2ccccn2c1=O,·,·,·,·,–
C=CCn1c(SCC(=O)c2ccc(NS(=O)(=O)c3ccccc3)cc2)nnc1-c1cccs1,–,–,97,58,–
SMILES,CYP2C9 act,CYP2C19 act,CYP2C9 inhib,CYP2C19 inhib,Cav3 T inh
CCNC(=O)c1ccc(NS(=O)(=O)c2ccccc2)cc1,–,–,–,–,–
O=C(COc1ccc(Cl)cc1Cl)N1CCCCCC1,–,–,–,–,–
c1ccc(-n2nnnc2-n2cnc3ccccc32)cc1,–,–,–,82,–
O=C(/C=C/c1ccccc1Cl)NCCc1ccccc1,–,–,–,–,–
CCOC(=O)COn1c(=O)c(=O)n(O)c2ccccc21,–,–,89.9,99.2,–
COc1ccc(S(=O)(=O)NCc2ccc3c(c2)cc(C)n3C)cc1,–,–,–,76,–
CCC(=O)c1cc(F)c(N2CCN(S(=O)(=O)c3ccccc3)CC2)cc1C,–,–,–,–,–
O=C(Nc1ccccc1)c1ccc(NCCN2CCOCC2)c(S(=O)(=O)N2CCOCC2)c1,–,–,–,–,–
c1ccc(N=P(c2nc3ccccc3o2)(N2CCOCC2)N2CCOCC2)cc1,–,–,–,–,–
CCOc1cc(/C=C2\C(=O)N(c3nc(-c4ccc(Br)cc4)cs3)N=C2c2ccccc2)ccc1O,–,–,87,–,·
O=[n+]1c2c(n([O-])c3c1CCCC3)CCCCC2,–,–,–,–,–
Cc1c(C(N)=O)sc(N)c1C(=O)OC(C)C,–,–,–,–,–

# Source: PubChem (several laboratories)
